The structures appear in SMILES notation. The source holds several records for some structures; these can differ, active in one and inactive in another. Calls of active or inactive are those of the source. How the source made its calls: active means hit-call score of the fitted dose curve at least 0.9, where 1 is the maximum; inactive means score below 0.9.

This is an account of results in PubChem BioAssay (EPA / NIEHS).

Assay [1] can be described thus: BSK_BT_PBMCCytotoxicity: PBMC Cytotoxicity Assessment in the BioMAP Diversity Plus: BT Assay (AID 2284225).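 Further: PBMC viability measured by Alamar Blue dye reduction fluorescence.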 Particulars: primary human B cells with PBMC. The method in brief: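 75,000 cells/well; cpd 1 h → SEB + TSST-1 (20 ng/mL final each) → 90 h → Alamar Blue 6 h → fluor. 546/580 nm. DMSO = neg. control/baseline.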
Read-out in assay [2]: Secreted IgG (sIgG), gene 3500
The experiment in a line: BSK_BT_sIgG: BioMAP Diversity Plus: BT Assay for Secreted IgG (sIgG) Biomarker Activity (AID 2284226). Particulars: primary human B cells with PBMC. The method in brief: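 B cells co-cultured with PBMC were dosed with chemical and secreted IgG quantified by ELISA at 24 h. Activity was fitted in the positive direction relative to DMSO as negative control and baseline.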

Read-out in assay [3]: Interleukin 6 (IL6), IL6 (gene 3569)
In words: BSK_BT_xIL6: BioMAP Diversity Plus: BT Assay for Interleukin 6 (IL6) Biomarker Activity (AID 2284228). The following applies: primary human B cells with PBMC. A digest of the protocol: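 B cells and peripheral blood mononuclear cells (human primary co-culture) were dosed with chemical, and after 24 h IL-6 released into the medium was measured by Luminex xMAP. Responses were analysed as gain of signal over DMSO control.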

Read-out in assay [4]: Tumor necrosis factor (Homo sapiens) (UniProt P01375)
In words: BSK_BT_xTNFa: BioMAP Diversity Plus: BT Assay for Tumor necrosis factor alpha (TNF-alpha) Biomarker Activity (AID 2284230). The following applies: primary human B cells with PBMC. A digest of the protocol: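 Human primary co-culture of B cells and peripheral blood mononuclear cells; TNF-alpha in supernatant, 24 h post-dose, Luminex multiplex; DMSO = baseline.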

Assay [5] can be described thus: UKN2_HCS_IMR90_neural_migration: University of Konstanz (UKN) Leist Lab Neural Crest Cell Migration Assay in human induced IMR90 Pluripotent Stem Cells (UKN2) (AID 2284204). Particulars: actives raise or lower the signal. The method in brief:
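iPSC-derived IMR90 neural crest cells on PLO/laminin/fibronectin were seeded around silicone stoppers; after stopper removal, migration in N2-S medium with EGF and FGF ran 24 h before 24 h chemical exposure. Calcein-AM/Hoechst high-content imaging; bidirectional fit versus DMSO.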

Assay [6] in a line: IUF_NPC1b_proliferation_BrdU_72hr: Leibniz Research Institute for Environmental Medicine (IUF) 72-hour Neural Progenitor Cell Bromodeoxyuridine (BrdU) Proliferation Assay (NPC1b) (AID 2284207). A digest of the protocol: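 hNPC spheres (primary, GW 16-19 fetal cortex), single sphere/well, EGF+FGF medium; 72 h compound, no renewal; BrdU pulse last 16 h; luminescent ELISA; activity vs DMSO baseline; growth-factor withdrawal as positive control.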

Assay [7] can be described thus: IUF_NPC1a_proliferation_area_72hr: Leibniz Research Institute for Environmental Medicine (IUF) 72-hour Neural Progenitor Cell Proliferation Area Assay (NPC1a) (AID 2284208). A digest of the protocol: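 Spheres of 0.3 mm are plated singly in growth-factor medium and exposed from day 0. After three days at 37C and 5% CO2, sphere area is measured by phase contrast imaging, with activity referenced to DMSO.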

Assay [8] can be described thus: IUF_NPC1_viability_72hr: Viability Assessment at 72 hours in the Leibniz Research Institute for Environmental Medicine (IUF) Neural Progenitor Cell Proliferation Assay (NPC1) (AID 2284209). The method in brief:
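Human fetal-cortex neural progenitor spheres (0.25–0.35 mm, one per well) grown in EGF/FGF proliferation medium at 37C, pH 7.2-7.6, exposed 72 h without renewal; viability read as alamar blue resazurin-to-resorufin fluorescence relative to DMSO.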

Assay [9] in a line: CCTE_Mundy_HCI_Cortical_Synap_Neur_Matur_NeuriteSpotCountPerNeuriteLength: CCTE's Synaptogenesis and Neurite Maturation Assay in rat cortical cells for Neurite Spot Count per Neurite Length, Mundy Lab (AID 2284210). The method in brief: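 Rat primary cortical cultures, glia arrested with AraC at DIV 5, were dosed with media change at DIV 7 and fixed at DIV 12. Synaptophysin puncta per MAP2-labelled neurite length were quantified by high-content imaging versus DMSO.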

A short description of assay [10]: CCTE_Mundy_HCI_Cortical_Synap_Neur_Matur_BPCount: CCTE's Synaptogenesis and Neurite Maturation Assay in rat cortical cells for Branch Point Count, Mundy Lab (AID 2284211). A digest of the protocol:
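Branch point number is quantified by automated imaging of fluorescently labelled neurites and synapses in rat primary cortical neurons exposed from DIV 7 to DIV 12. Activity is analysed relative to DMSO negative control.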

A short description of assay [11]: CCTE_Mundy_HCI_Cortical_NOG_NeuriteCount: CCTE's Neurite Outgrowth Assay in rat cortical cells for Neurite Count, Mundy Lab (AID 2284212).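 Further: cells fixed about two days after chemical exposure began.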 A digest of the protocol:
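Neurite number per cell from high-content imaging of betaIII-tubulin immunostaining, with Hoechst nuclear counterstain.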

Assay [12] is described as follows: CCTE_Mundy_HCI_Cortical_NOG_NeuriteLength: CCTE's Neurite Outgrowth Assay in rat cortical cells for Neurite Length, Mundy Lab (AID 2284213). A digest of the protocol: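 Neurite length was read by high-content imaging of βIII-tubulin-labelled neurites in rat primary cortical cultures. Activity was fitted relative to DMSO.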
Assay [13] can be described thus: CCTE_Mundy_HCI_Cortical_Synap_Neur_Matur_NeuriteLength: CCTE's Synaptogenesis and Neurite Maturation Assay in rat cortical cells for Neurite Length, Mundy Lab (AID 2284214). A digest of the protocol:
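Rat primary cortical cells were plated, treated with AraC at DIV 5 to arrest glial growth, then chemical-dosed with media change at DIV 7 through DIV 12. Fixed cells stained for MAP2, synaptophysin and Hoechst; neurite length quantified by high-content imaging.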

Assay [14] in a line: CCTE_Mundy_HCI_Cortical_Synap_Neur_Matur_NeuriteSpotCountPerNeuron: CCTE's Synaptogenesis and Neurite Maturation Assay in rat cortical cells for Neurite Spot Count per Neuron Count, Mundy Lab (AID 2284215). The method in brief: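 Rat cortical primary cultures; AraC DIV 5 to arrest glia; dosing + media change DIV 7; fixed DIV 12. Anti-MAP2/anti-synaptophysin, Hoechst nuclei; HCI puncta count per neuron, positive fitting direction vs DMSO.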

A short description of assay [15]: CCTE_Mundy_HCI_Cortical_Synap_Neur_Matur_SynapseCount: CCTE's Synaptogenesis and Neurite Maturation Assay in rat cortical cells for Synapse Count, Mundy Lab (AID 2284218). The method in brief:
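Rat primary cortical cells in 96-well plates received AraC at DIV 5 and were dosed with chemicals at DIV 7 with media change, through DIV 12 (288.33 h). Synapses per neuron counted by high-content imaging of MAP2/synaptophysin/Hoechst staining, versus DMSO baseline.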

Assay [16] is described as follows: CCTE_Mundy_HCI_Cortical_Synap_Neur_Matur_NeuriteCount: CCTE's Synaptogenesis and Neurite Maturation Assay in rat cortical cells for Neurite Count, Mundy Lab (AID 2284222).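 Further: exposure from day 7 to day 12 in vitro with readout at day 12.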 A digest of the protocol:
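Primary rat cortical cells were plated, treated with AraC at DIV 5, then exposed to chemicals from DIV 7 through DIV 12. After fixation and immunostaining for MAP2 and synaptophysin, imaging quantified neurites, with DMSO as the negative control.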

The nature of assay [17]: CCTE_Mundy_HCI_Cortical_Synap_Neur_Matur_CellBodySpotCount: CCTE's Synaptogenesis and Neurite Maturation Assay in rat cortical cells for Cell Body Spot Count, Mundy Lab (AID 2284223). The method in brief:
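Rat cortical neurons; AraC @ DIV 5; dose + media change DIV 7; fix DIV 12; anti-MAP2/anti-synaptophysin IF, Hoechst; HCI count of soma synaptophysin puncta/neuron; DMSO = negative control.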

Assay [18] in a line: TAMU_PeakParms_SingleDonor1434_Chronotropy: Texas A&M University (TAMU) 1.5-hr Human Induced Pluripotent Stem Cell (iPSC)-derived Cardiomyocytes Calcium (Ca+2) Flux Assay for Cardiotoxicity: Chronotropy (changes in peak frequency) (AID 2284217). The following applies: actives raise or lower the signal. The method in brief:
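iPSC-CMs, donor 1434; 4 conc (0.2–100 uM), 0.5% v/v DMSO, 90 min, 37C/5% CO2; Ca2+ flux fluorescence → peak.freq.avg; peak.freq.avg = 0 dropped; bidirectional fit vs DMSO; EC05 POD.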

Tumor necrosis factor (Homo sapiens), sequence (P01375 whole entry, looked up): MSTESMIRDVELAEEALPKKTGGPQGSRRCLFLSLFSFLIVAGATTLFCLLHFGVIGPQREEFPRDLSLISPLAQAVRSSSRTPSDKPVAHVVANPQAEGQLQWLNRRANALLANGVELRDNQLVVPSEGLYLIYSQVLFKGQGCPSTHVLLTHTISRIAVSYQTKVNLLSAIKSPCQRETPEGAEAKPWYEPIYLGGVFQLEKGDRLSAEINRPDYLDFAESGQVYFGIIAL

With `CC1(C)[C@H](C=C(Cl)Cl)[C@H]1C(=O)OCc1cccc(Oc2ccccc2)c1`, the outcome in assay [1], in [2], in [3] and in [4] was inactive.

For orientation: AC50 means the midpoint of the concentration-response curve, whichever way the signal moves. `C=CC(=O)OCC(CO)(COC(=O)C=C)COC(=O)C=C`: the AC50 is 1700 nM (active) in assay [1], 709 nM (active) in assay [2], 994 nM (active) in assay [3] and 1880 nM (active) in [4].

In the case of `O=C(O)C(F)(F)OC(F)(F)C(F)(F)OC(F)(F)C(F)(F)C(F)(F)C(F)(F)F`, the AC50 in assay [1] was 22100 nM (active). Further, the outcome in assay [1], in assay [2], in assay [3] and in [4] was inactive.

As to `C=C(F)C(=O)OC(C(F)(F)F)C(F)(F)F`, the outcome in assay [1], in [2], in [3] and in assay [4] was inactive.

Regarding `CCCCCCCC1CCCC1=O` (stereo not given), the outcome in assay [1], in assay [3] and in [4] was inactive. Further, the AC50 in assay [2] was 2500 nM (active).

For the compound `NC(=O)c1c(Cl)cccc1Cl`, the outcome in [1], in assay [2], in [3] and in assay [4] was inactive.

In the case of `CCC(=O)OCC=Cc1ccccc1`, the outcome in assay [1], in [2], in assay [3] and in assay [4] was inactive.

As to `O=S1(=O)CC(Cl)(Cl)C(Cl)(Cl)C1`, the AC50 in [1] is 874 nM (active); in [2] it was 329 nM (active); in [3], 416 nM (active); in [4], 749 nM (active).

Turning to `c1ccc2scnc2c1`, the call in assay [5], in assay [7], in assay [8], in assay [9], in [10] and in [11] was inactive. Moreover, the call in assay [12], in assay [13], in [14], in assay [15], in assay [16] and in assay [17] was inactive. Moreover, the AC50 in assay [6] is 10000 nM (active).

Take `N[C@@H](CCC(=O)O)C(=O)O`: the result in assay [6], in assay [7], in [8], in assay [9], in assay [10] and in [11] was inactive. The call in [12], in assay [13], in assay [14], in [15], in assay [16] and in assay [17] was inactive.

`CCOC(=O)CCCCCCCCC(=O)OCC`: the outcome in assay [1], in [2], in assay [3] and in assay [4] was inactive.

Consider `O=S(=O)(O)C(F)(F)C(F)(F)OC(F)(F)C(F)(F)F`, for which the result in [1], in assay [2], in assay [3] and in assay [4] was inactive.

As for `CC(C)(C)c1cccc(O)c1`, the outcome in assay [1], in assay [2], in assay [3] and in [4] was inactive.

As to `Nc1ccc(N)c([N+](=O)[O-])c1`, the result in assay [2], in assay [3] and in assay [4] was inactive.

In the case of `CC(=O)OCC=C(C)CCC=C(C)CCC=C(C)C`, the AC50 in assay [1] was 33200 nM (active); in assay [2], 20000 nM (active); in assay [3], 30700 nM (active); in [4], 36500 nM (active).

On to `CCOC(=O)C=Cc1ccccc1`, for which the result in assay [1], in assay [2], in [3] and in [4] was inactive.

Consider `CC(=O)OC(C)(C)C1CC=C(C)CC1` (stereo not given), for which the outcome in [1], in [2], in assay [3] and in assay [4] was inactive.

On to `c1ccc(Sc2ccccc2)cc1`, for which the result in assay [1], in [2], in assay [3] and in assay [4] was inactive.

As for `C=C1CC/C=C(\C)CC[C@@H]2[C@@H]1CC2(C)C`, the outcome in assay [1], in assay [2], in assay [3] and in assay [4] was inactive.

`CC/C(=C(\c1ccccc1)c1ccc(OCCN(C)C)cc1)c1ccccc1`: the result in [18] was inactive.

Regarding `CNC(=C[N+](=O)[O-])NCCSCc1ccc(CN(C)C)o1`, the outcome in assay [18] was inactive.
